Laboratory results as given in PubChem BioAssay AID2314 (National Center for Advancing Translational Sciences (NCATS), 2010).
“And” between values parts separate entries of the source, which are not always exact repeats. Equal entries are not always repeated. Out of some 300,000 compounds screened, about 37,000 (12%) were called active. Only a selection was taken, and actives are over-represented in it overall. Values without a mark were called inactive. Rule as the data show it: active = max response mostly above about 13% (no sharp cut-off); inactive = mostly below about 14%.

Test: Cycloheximide Counterscreen for Small Molecule Inhibitors of Shiga Toxin; also: read at 38.3 µM for the half of the compounds with a filed dose; 0% is about no effect
Conditions: cell reporter, cycloheximide protein synthesis inhibition counterscreen; hits give high values
Compound `COc1cccc(CNC(=O)C2CC(=O)N(C3CCCCCCC3)C2)c1` (stereo unspecified) has a max response of 24.6%.
In the case of `O=C(Nc1cccc(F)c1)c1ccc(S(=O)(=O)N2CCCC2)cc1`, the max response is reported as -1.88%.
Compound `O=C(O)c1ccc2c(=O)n3c(nc2c1)/C(=C/c1ccc(Cl)c([N+](=O)[O-])c1)CC3` has a max response of -1.06%.
In the case of `COc1ccc(-c2c(NC(=O)c3ccco3)oc3ccc(Cl)cc3c2=O)cc1`, the max response is reported as 1.49%.
For `Cc1nc2cc(NCc3cccs3)ccc2n1C`, the max response was 51.1% (active).
For `Cc1cccc(N(C)C(=O)c2cc(S(=O)(=O)N3CCCCC3)c[nH]2)c1`, the max response was -1.63%.
Compound `CN(C)CCOCCOc1ccc(Cl)c2ccccc12` has a max response of -1.16%.
With `COc1ccc(CCNC2=C(Cl)C(=O)N(Cc3ccccc3)C2=O)cc1OC` the max response was 5.5%.
For `O=C(Nc1ccc(N2CCCC2=O)cc1)c1cncc(Br)c1`, the max response was 1.75%.
Compound `CCCc1cc(-c2n[nH]c(=S)n2CC)c2ccccc2n1` has a max response of -5.71%.
With `COc1ccc2c(C(=O)c3ccc(C)cc3)n(CCC(N)=O)[n+]([O-])c2c1` the max response was 7.82%.
`Fc1ccc2[nH]c3c(N4CCSCC4)ncnc3c2c1` gave a max response of 5.04%.
In the case of `Cc1ccc(-n2c(SCC(=O)Nc3ccc4c(c3)OCO4)nnc2-c2ccoc2C)cc1`, the max response is reported as -6.42%.
In the case of `Cc1ccc2c(c1)N(CC(=O)N(Cc1ccccn1)Cc1ccco1)C(=O)C(C(C)C)O2` (stereo unspecified), the max response is reported as 8.51%.
`C=CCc1ccccc1OCC(O)CN1CCN(CCO)CC1` (stereo unspecified) showed a max response of -1.25%.
In the case of `C=Cn1cc[n+](CC(=O)c2ccc(OC)c(OC)c2)c1`, the max response is reported as -1.55%.
`O=C(O)c1cc2c(cc1NC(=O)c1c(F)cccc1Cl)OCCCO2` gave a max response of -4.07%.
In the case of `CCOC(=O)c1c(S(=O)(=O)Nc2cccc(Cl)c2)c(C)n(C)c1C`, the max response is reported as 5.3%.
For `COc1ccc(N/N=C2/CCCCC2=O)cc1`, the max response was 29.4%.
In the case of `Oc1ccc(N=Nc2nccs2)c(O)c1`, the max response is reported as 38% (active).
Work on `Cc1cc(C)cc(N(CC(=O)NCCSCc2ccco2)S(C)(=O)=O)c1` yielded a max response of -3.57%.
Compound `COc1cc(C(=O)NCC2(c3ccccc3)CCCC2)ccc1OC(C)C` has a max response of -3%.
Compound `CC(=O)Nc1ccc(NC(=O)C2CCCN2S(=O)(=O)c2cccc(C(F)(F)F)c2)cc1` (stereo unspecified) has a max response of 0.889%.
With `COc1cccc(NC(=O)c2nn(C34CC5CC(CC(C5)C3)C4)cc2[N+](=O)[O-])c1` the max response was 13.1%.
For `Cc1nn(C)cc1C(=O)Nc1ccccc1Br`, the max response was 9.35%.
Compound `CC1CCN(C(=O)c2cc3nc(C4CC4)cc(C(F)(F)F)n3n2)CC1` has a max response of 1.99%.
With `O=C(Nc1ccnn1C1CCN(Cc2cccc(OCCO)c2)CC1)C1CCCC1` the max response was -3.51%.
For `CCc1ccc(NC(=O)Nc2ccncc2)cc1`, the max response was 28.8% (active).
With `COc1cc(NC(=O)c2ccccc2)c(OC)cc1NC(=O)Cc1ccccc1` the max response was -0.835%.
In the case of `CN(CC(=O)Nc1ccc(Cl)cc1)C(=O)CNC(=O)c1ccc2ccccc2c1`, the max response is reported as 24.6% (active).
`COc1ccc(-c2nc(CS(=O)CC(=O)NCc3ccccn3)c(C)o2)cc1` (stereo unspecified) gave a max response of 7.49%.
In the case of `CC(=O)Nc1ccc(S(=O)(=O)N(C)CC(=O)NCCC2=CCCCC2)cc1`, the max response is reported as 8.71%.
In the case of `N#Cc1c(-c2ccc(F)cc2)cc(C2CC2)nc1SCC(=O)c1cccs1`, the max response is reported as -0.655%.
`O=C1C(=O)N(c2ccccc2)c2ccccc21` showed a max response of -2.88%.
In the case of `O=C(NC(=S)Nc1ccccc1N1CCCCC1)c1ccc(F)cc1`, the max response is reported as 4.5%.
Work on `Nc1cccc2c1C(=O)N(Cc1nnc(-c3ccccc3Br)o1)C2=O` yielded a max response of 12.5%.
For `Oc1ccc(-n2nnnc2SCc2c(F)cccc2Cl)cc1`, the max response was -2.8%.
`O=C(CN1C(=O)COc2ccccc21)NCCN1CCc2ccccc2C1` showed a max response of 4.27%.
With `Cc1ccc(C(=O)CNc2ccc(F)cc2)cc1` the max response was 13.3% (active).
In the case of `CCCOc1ccc(C(=O)NCCc2ccccc2)cc1`, the max response is reported as 27% (active).
With `O=C(CCCCCn1c(=S)[nH]c2ccsc2c1=O)NC1CCCCC1` the max response was -3.34%.
In the case of `CCOC(=O)C1(Cc2cccc(OC)c2)CCCN(S(=O)(=O)c2cccnc2)C1` (stereo unspecified), the max response is reported as -3.01%.
In the case of `CN=c1scc(-c2cc(OC)ccc2OC)n1/N=C/c1c(C)[nH]c2ccccc12`, the max response is reported as 15.1% (active).
In the case of `Cc1[nH]n(-c2ccccc2)c(=O)c1/C=N/NC(=O)c1ccoc1C`, the max response is reported as 55% (active).
`CC(NC(=O)C(=O)NN=C1CCC(C(C)(C)C)CC1)c1ccccc1` (stereo unspecified) gave a max response of 1.38%.
`CC1=C(C(N)=O)C(c2ccc(Br)cc2)n2ncnc2N1` (stereo unspecified) showed a max response of -0.44%.
For `COc1ccc(Nc2ncnc3sc(-c4ccccc4)cc23)c(OC)c1`, the max response was 7.7%.
In the case of `Cc1cccc(N2CCN(Cc3nc(C4CC4)no3)CC2)n1`, the max response is reported as -2.08%.
`Cc1ccc(-c2csc(NC(=O)c3cnccn3)n2)cc1C` gave a max response of 1.6%.
In the case of `CCCCNC(=O)C1CCC(=O)N1CCc1ccccc1` (stereo unspecified), the max response is reported as -3.51%.
`Cc1ccc(NC(=O)Cn2nnc(C(=O)NCc3ccco3)c2N)c(C)c1` showed a max response of 9.89%.
With `O=C(CCc1ccccc1)NNc1ccc(F)cc1` the max response was -0.637%.
In the case of `CCOc1ccc(/C(O)=C2\C(=O)C(=O)N(c3ccc(OC)cc3)C2c2ccccc2[N+](=O)[O-])cc1` (stereo unspecified), the max response is reported as 45.2% (active).
Work on `O=C(CN1C(=O)/C(=C/c2ccccc2F)Sc2ccccc21)NCc1cccnc1` yielded a max response of 8.85%.
With `O=[N+]([O-])c1ccccc1S(=O)(=O)Nc1cccc2cccnc12` the max response was 10.3% and 10.1% and -3.71%.
With `Cc1ccc(NC(=O)C2CC(c3ccc(F)cc3)=NO2)cc1` (stereo unspecified) the max response was 4.66%.
Compound `O=C(Nc1ccccc1)N1CCN(C2c3ccccc3-c3ccccc32)CC1` has a max response of -0.816%.
With `CSc1ccccc1NC(=O)c1cc(C2CC2)on1` the max response was 37.7% (active).
For `O=C(COC(=O)c1cc(=O)[nH]c2ccccc12)Nc1nc(-c2cccc(Br)c2)cs1`, the max response was 0.762%.
For `Cc1cc(C)c(S(=O)(=O)NCC2CCC(C(=O)NCc3ccc4c(c3)OCO4)CC2)c(C)c1` (stereo unspecified), the max response was -0.416%.
Compound `O=C(CN1CCN(c2ncccn2)CC1)Nc1ccccc1C(F)(F)F` has a max response of -6.89%.
With `COc1ccc(CCNCc2c(-c3ccccc3)n(C)c3ccccc23)cc1` the max response was -3.43%.
In the case of `COC(=O)c1scc(C)c1NC(=O)CSc1ccc(Cl)cc1`, the max response is reported as -0.926%.
In the case of `O=C(Nc1ccccc1[N+](=O)[O-])C1C(c2ccccc2)=C1c1ccccc1`, the max response is reported as -1.97%.
In the case of `Cc1cccc(NC(=S)NCCc2ccc(Cl)cc2)c1C`, the max response is reported as 17.3% (active).
With `O=C(CSc1nnc(Nc2ccccc2)s1)Nc1cccnc1Cl` the max response was 2.36%.
In the case of `CCCN1CCC(=O)N(C(CSc2ccc(C)cc2)Cc2ccccc2)CC1` (stereo unspecified), the max response is reported as 7.93%.
`O=C(COC(=O)c1ccc(F)cc1)NCCCc1ccccc1` showed a max response of -9.6%.
`COc1ccc(/C=N/n2nnnc2N)cc1OC` showed a max response of 1.75%.
Compound `Cc1cccc(NC(=O)c2cccc(C(=O)Nc3cccc(C)c3C)n2)c1C` has a max response of -2.9%.
For `Cc1sc2ncn(CC(=O)NCCCC(=O)N3CCN(c4ccccc4F)CC3)c(=O)c2c1C`, the max response was -3.83%.
Work on `COc1ccc(CNc2cc(C)cc(C)c2)cc1OC` yielded a max response of -1.54%.
For `O=C(Cc1ccc(-n2c(=O)c3sccc3n(Cc3ccc(F)cc3)c2=O)cc1)NCc1ccco1`, the max response was -2.83%.
With `O=C(O)CCC(=O)Nc1ccc(OCC2CCCO2)cc1` (stereo unspecified) the max response was -3.29%.
In the case of `Cc1ccccc1NC(=O)c1ccccc1`, the max response is reported as 15.4% (active).
Work on `COc1cc(OC)nc(NC(=O)CCl)n1` yielded a max response of -2.63%.
Work on `CSc1nc(O)c(Cc2ccccc2)c(=O)[nH]1` yielded a max response of -3.85%.
Compound `O=[N+]([O-])c1cc(Cl)cc(/C=N/NC(=S)Nc2cc(S(=O)(=O)N3CCOCC3)ccc2Cl)c1O` has a max response of 6.73%.
With `Cc1cc(OCCCCOc2ccc(C#N)cc2)ccc1[N+](=O)[O-]` the max response was -6.16%.
Work on `CCOc1cccc(NC(=O)C2CCCN(S(=O)(=O)c3ccc(OC)cc3)C2)c1` (stereo unspecified) yielded a max response of 2.3%.
In the case of `S=C(NCCC1=CCCCC1)Nc1ccccc1`, the max response is reported as 39.2% (active).
With `CCn1c(SCC(=O)c2ccc(Cl)s2)nnc1-c1cccs1` the max response was 24.2% (active).
Compound `Cc1cc2c(=O)n(CC(=O)NCC(=O)Nc3ccc(C(C)C)cc3)cnc2s1` has a max response of -5.28%.
In the case of `CC(=O)Nc1ccc(S(=O)(=O)NCC(=O)OCc2cc(=O)oc3ccc4ccccc4c23)cc1`, the max response is reported as -2.56%.
Work on `COc1ccc(C(=O)NCCn2nc(C)cc2C)cc1OC1CCN(C(C)=O)CC1` yielded a max response of 1.36%.
Compound `O=C1C[C@@H](c2ccc3ccccc3c2)N1S(=O)(=O)c1ccccc1[N+](=O)[O-]` has a max response of -1.77%.
In the case of `O=C(OCc1ccc(Br)cc1)c1cccc(-c2nnc(-c3ccccc3)o2)c1`, the max response is reported as 13.9%.
`Cn1c(=NC(=O)CSCC(=O)N2CCCCC2)sc2ccccc21` gave a max response of 2.51%.
With `CNc1[nH]ncc1[N+](=O)[O-]` the max response was 40.2% (active).
`CCN(CCNC(=O)C1=C(C)C(=O)OC12CCC(C)CC2)c1ccccc1` (stereo unspecified) showed a max response of 3.3%.
`Fc1ccc(Cl)cc1-c1nc(Nc2ccncc2)c2nccnc2n1` gave a max response of 1.12%.
For `CC(=O)c1cccc(OCc2cc(C(=O)NC(C)Cc3cccnc3)no2)c1` (stereo unspecified), the max response was 23% (active).
With `N#CCc1ccc(NC(=O)c2ccccc2C(=O)Nc2ccc(CC#N)cc2)cc1` the max response was 21.8% (active).
With `CC(C)=CCc1c(O)c(CC=C(C)C)c2occ(-c3ccc(O)cc3)c(=O)c2c1O` the max response was 10.9% (active).
With `CCOC(=O)C1CCN(Cc2c(C(=O)N3CCOCC3)nc3c(C)cccn23)CC1` the max response was -0.834%.
Work on `CCOC(=O)c1ccc(NC(=S)Nc2cc(C)cc(C)n2)cc1` yielded a max response of -2.45%.
